Reference: PubChem BioAssay (NCI)
The panel holds about 79,000 compounds, 15% with a hit somewhere; the sample as a whole holds those more often. The source made the active and inactive calls. Rule as the data show it: active = growth inhibition above about 70%; inactive = the rest.

Test: NCI Yeast Anticancer Drug Screen. Data for the bub3 strain (AID 167)
Conditions: S. cerevisiae bub3 mutant strain, at 50.0 µM, hits give high values
Method in brief: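 Part of a panel of yeast mutants defective in DNA damage repair or cell cycle regulation. Each strain is grown with compound, and inhibition is calculated relative to solvent-treated cultures.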

Compound	growth inhibition
CC[CH2][Sn]([CH2]CC)([O]C(=O)c1cccnc1SC)[O][Sn]([CH2]CC)([CH2]CC)[O]C(=O)c1cccnc1SC	89.1% (active)
CC(=O)c1cccc(NC(=O)Nc2cccc(O)c2)c1	56.1% (inactive)
C#CCN(Cc1ccc2nc(-c3ccccc3)c(Cl)nc2c1)c1ccc(Cl)c(Cl)c1	-16.4% (inactive)
O=C(NCC1(O)CCCCC1)c1ccccc1	3.8% (inactive)
NC(CCC(N)C(=O)O)C(=O)O (stereo not drawn)	-13.1% (inactive)
COc1cc(CSCC(=O)O)ccc1O	-19.6% (inactive)
O=c1[nH]c2nc3ccccc3c(=O)n2/c1=C/c1ccc(Cl)cc1	14.1% (inactive)
C=CC1=C(C)C2=NC1=CC1=NC(=CC3=C(C)C4=C(O)C(C(=O)OC)C(=C5NC(=C2)C(C)C5CCC(=O)OC/C=C(\C)CCCC(C)CCCC(C)CCCC(C)C)C4=N3)C(CC)=C1C (stereo not drawn)	-29.1% (inactive)
NC(N)=NC(=O)c1ccccc1	-0.55% (inactive)
CC(=O)Nc1ccc(C(=O)NN2C(=O)C(Cl)C2c2ccc(Cl)cc2)cc1 (stereo not drawn)	-28.9% (inactive)
COc1cc([N+](=O)[O-])cc(C=O)c1O	-38.8% (inactive)
O=C(O)C1CCCCC1C(=O)Nc1nc2ccccc2[nH]1 (stereo not drawn)	-57.9% (inactive)
CSc1nc2nc[nH]c(=O)c2[nH]1	-5.35% (inactive)
CCSC(OC(C)=O)C(Nc1ccc([N+](=O)[O-])cc1[N+](=O)[O-])C(OC(C)=O)C(OC(C)=O)C(COC(C)=O)OC(C)=O (stereo not drawn)	-0.6% (inactive)
CC(C)N(CCN1CCCCC1)c1ccccn1	10.3% (inactive)
CN(C)c1ccc(N=Nc2ccc(S(=O)(=O)O)cc2)cc1.CN(C)c1ccc(N=Nc2ccc(S(=O)(=O)O)cc2)cc1.[NH-]C1CCCCC1[NH-].[Pt+2]	15.6% (inactive)
COC(=O)C1CSC(C)(C)N1 (stereo not drawn)	-7.35% (inactive)
O=C(Oc1c(Br)cc(Br)cc1C(=O)Oc1ccccc1)C(=O)Oc1c(Br)cc(Br)cc1C(=O)Oc1ccccc1	51.2% (inactive)
ClCC1COC(CCc2ccccc2)O1 (stereo not drawn)	3.1% (inactive)
COc1ccc(C(C)c2cc(OC)c(OC)cc2OC)cc1 (stereo not drawn)	44.2% (inactive)
COc1cc(CCCCC(=O)O)cc(Br)c1OC	29.8% (inactive)
CC1CN1C(=O)Nc1cccc2c(NC(=O)N3CC3C)cccc12 (stereo not drawn)	22.4% (inactive)
Nc1ccc(S(=O)(=O)/N=C(\NS(=O)(=O)c2ccc(N)cc2)c2ccccc2)cc1	5.85% (inactive)
